FBPA Giardia inh: Giardia lamblia aldolase inhibition; A8B2U2; purified Giardia FBPA; 0.71% of 290,000 active; Potency, µM (titrated, usually from 59.6 µM), hits mostly inhibitors; also: nearly all actives have a fitted effect of over 55% in size
Target sequence (A8B2U2 whole entry, looked up): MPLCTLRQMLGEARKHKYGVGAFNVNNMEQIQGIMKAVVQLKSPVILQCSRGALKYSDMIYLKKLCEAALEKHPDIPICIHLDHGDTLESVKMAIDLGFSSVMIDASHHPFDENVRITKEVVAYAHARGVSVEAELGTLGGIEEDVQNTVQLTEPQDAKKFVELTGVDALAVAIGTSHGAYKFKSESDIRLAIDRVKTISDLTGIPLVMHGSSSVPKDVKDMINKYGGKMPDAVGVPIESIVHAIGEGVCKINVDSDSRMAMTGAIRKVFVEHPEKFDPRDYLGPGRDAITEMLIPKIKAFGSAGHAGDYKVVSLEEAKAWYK
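Giardia FBPA (40 nM reagent) was preincubated 10 min at RT with compound (up to 57.5 uM final), then substrate plus GAPDH/TPI/NAD/arsenate coupling system with diaphorase/resazurin was added; resorufin fluorescence (525/598 nm) was read after 20 min.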
HCV inh: blocks hepatitis C virus. Huh7.5.1 HCVcc-Cre infection, luciferase reporter, 44 h. 3.4% of 340,000 active. Potency, µM (titrated, usually from 41.8 µM), hits mostly inhibitors. AID 651820
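Cells seeded at 1,000/well and cultured 4 h, then compounds added followed by HCVcc-Cre virus (~0.5 moi). After 44 h further culture, luciferase substrate was added, plates held 15 min at room temperature, and luminescence read for 15 sec.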
Vaccinia Venus: vaccinia inhibition (Venus reporter); 0.46% of 330,000 active; Vaccinia virus Venus reporter expression, fluorescence; Potency, µM (series often up to 36.5 µM), actives largely listed as inhibitors; calls by dose curve; tested in A549 cells; also: nearly all actives have a fitted effect of over 30% in size
VACV mCherry inh: inhibitors of vaccinia virus infection (mCherry reporter signal); Vaccinia virus mCherry reporter infection, fluorescence; Potency, µM (titrated, usually from 36.5 µM), hits mostly inhibitors; 0.63% of 310,000 active; AID 720579; calls by dose curve; tested in A549 cells; also: nearly all actives have a fitted effect of over 35% in size
FMDV antiviral: foot and mouth disease virus antiviral activity. FMDV antiviral cell-based qHTS. Potency, µM (titrated, usually from 57.9 µM), usual class: inhibitors. 1.2% of 410,000 active; calls by dose curve; tested in HEK293T cells; also: read-out not given here; nearly all actives have a fitted effect of over 45% in size
HCMV antiviral: inhibitors of human cytomegalovirus; HFF cells, HCMV-luciferase reporter, 72 h; active compounds read low; activity change, negative = inhibition, % at 57.5 µM; 4.5% of 410,000 active; AID 1259415; in the data active = activity change below about -60%; inconclusive = no clear call, values can overlap the other calls; inactive = above about -39%
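Screen run at 2 compound doses on HFFs infected with reporter HCMV, MOI 1 PFU/cell. Luciferase activity from cell lysates at 72 h post infection gave inhibition relative to buffer-only and Salinomycin wells.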
A number is an active result; [ ] = remark or other dose. This is a sample that favours compounds with a hit; in the whole collection about 7.5% have one here. Unless noted, calls follow the shape of the dose curve; as a rule, active = well fitted curve in the direction sought with a large enough effect; inconclusive = small, poorly fitted or top-dose-only effect, or another doubt; inactive = no such curve, though single readings can be large; an effect the other way counts as inactive or inconclusive.

For COc1ccc(NC(=O)c2sc3nc(C)c(C(=O)Nc4ccc(C)cc4C)c(-c4sccc4C)c3c2N)cc1 the results were Vaccinia Venus inactive, VACV mCherry inh inactive, FMDV antiviral inactive and HCMV antiviral inactive.
For Cc1cc(C(C)(C)C)ccc1OCCN1CCCC1 the results were FBPA Giardia inh inactive, HCV inh inactive, Vaccinia Venus inactive, VACV mCherry inh inactive, FMDV antiviral inactive and HCMV antiviral inactive.
Screening COc1ccc(C(=O)Nc2ncccc2C)cc1S(=O)(=O)N1CCOCC1 returned HCV inh inactive, Vaccinia Venus inactive, VACV mCherry inh inactive, FMDV antiviral inactive and HCMV antiviral inactive.
Screening CCc1cccc(N=c2c([N+](=O)[O-])nn(-c3ccc4c(c3)OCCO4)n2O)c1 returned FBPA Giardia inh inactive, HCV inh 10µM, Vaccinia Venus inactive, VACV mCherry inh inactive, FMDV antiviral inconclusive and HCMV antiviral -67.
Screening CC1(C)CC(=O)C2=C(C1)NC1=C(C(=O)c3ccccc31)C2c1ccccc1 (stereo not given) returned FBPA Giardia inh inactive, HCV inh inconclusive, Vaccinia Venus inconclusive, VACV mCherry inh inactive, FMDV antiviral inconclusive and HCMV antiviral inconclusive.
O=c1c(-c2ccccc2)nc2ccccc2n1C(CCc1ccccc1)c1nc2ccccc2[nH]1 (stereo not given) was read as Vaccinia Venus inactive, VACV mCherry inh inactive, FMDV antiviral inactive and HCMV antiviral -67.
`COc1ccc(-c2noc(CCC(=O)Nc3cc(OC)ccc3OC)n2)cc1` gave FBPA Giardia inh inactive, HCV inh inconclusive, Vaccinia Venus inactive, FMDV antiviral inactive and HCMV antiviral inactive.
For CC1(C(=O)NC2CCN(Cc3ccccc3)CC2)CCN1Cc1ccc2ccccc2c1 (stereo not given) the results were Vaccinia Venus inactive, VACV mCherry inh inactive, FMDV antiviral inconclusive and HCMV antiviral -67.
For COC(=O)c1sc(NC(=O)COc2cccnc2[N+](=O)[O-])c(C(=O)OC)c1C the results were HCV inh inconclusive, FMDV antiviral inactive and HCMV antiviral inactive.
Screening COc1cc(NC(=O)COc2cc(O)c3c(c2)OC(C)(C)CC3=O)cc(OC)c1 returned FBPA Giardia inh inactive, HCV inh 2.82µM, Vaccinia Venus inactive, VACV mCherry inh inactive, FMDV antiviral inactive and HCMV antiviral inactive.
Screening Cc1nnc(N2CCCC(C(=O)Nc3ccccc3C(F)(F)F)C2)c2nn(-c3ccccc3)c(C)c12 (stereo not given) returned Vaccinia Venus inactive, VACV mCherry inh inactive, FMDV antiviral inactive and HCMV antiviral inactive.
For COc1ccccc1CNc1nc(NCc2ccccc2OC)c2sccc2n1 the results were Vaccinia Venus inconclusive, VACV mCherry inh inconclusive, FMDV antiviral 22µM and HCMV antiviral -91.
For COc1ccc(Nc2nc(C)nc3c2nnn3Cc2ccccc2Cl)c(OC)c1 the results were FBPA Giardia inh inactive, HCV inh inactive, FMDV antiviral inactive and HCMV antiviral inactive.
For COC(=O)c1sc(-c2ccccc2)cc1NC(C)=O the results were FBPA Giardia inh inactive, HCV inh 8.91µM, Vaccinia Venus inactive, VACV mCherry inh inactive, FMDV antiviral inactive and HCMV antiviral inactive.
Screening Cc1ccc(S(=O)(=O)N2CCOCC2)cc1NC(=O)CN1CCN(c2ccc(O)cc2)CC1 returned FBPA Giardia inh inactive, HCV inh inactive, Vaccinia Venus inactive, VACV mCherry inh inactive, FMDV antiviral inconclusive and HCMV antiviral -61.
For CCN(CC)c1ccc(NC(=O)Cn2cc3c(n2)CCCC3)c(C)c1 the results were Vaccinia Venus inactive, VACV mCherry inh inactive, FMDV antiviral inactive and HCMV antiviral inactive.
For COCCCN1C(=O)c2ccc(C(=O)Nc3ccccc3OC)cc2C1=O the results were FBPA Giardia inh inactive, HCV inh inactive, Vaccinia Venus inactive, VACV mCherry inh inactive, FMDV antiviral inactive and HCMV antiviral inactive.
CC(C)C[C@H]1CN=C(Nc2ccccc2)N1CCCC1CCCC1 was read as FBPA Giardia inh inactive, HCV inh inconclusive, Vaccinia Venus inactive, VACV mCherry inh inactive, FMDV antiviral inconclusive and HCMV antiviral -70.0.
`CC(NC(=O)COC(=O)c1ccccc1F)C1CC2CCC1C2` (stereo not given) gave HCV inh inactive, FMDV antiviral inactive and HCMV antiviral inactive.
Screening CCOc1ccc2nc(NC(=O)CS(=O)(=O)c3ccc(Cl)cc3)sc2c1 returned Vaccinia Venus inactive, VACV mCherry inh inactive, FMDV antiviral inactive and HCMV antiviral active.
For COc1ccc(-c2noc(CCCC(=O)NC3CCCC3)n2)cc1 the results were HCV inh 13µM, Vaccinia Venus inactive, VACV mCherry inh inactive, FMDV antiviral inconclusive and HCMV antiviral -80.
Cc1ccc(-c2nc(C3CCN(S(=O)(=O)c4ccc(C(C)(C)C)cc4)CC3)no2)cc1 was read as FBPA Giardia inh inactive, HCV inh inactive, Vaccinia Venus inactive, VACV mCherry inh inconclusive, FMDV antiviral inactive and HCMV antiviral -98.
For Cc1cc(C)c2nc(C(F)(F)F)nc(N3CCN(C(=O)c4ccco4)CC3)c2c1 the results were FBPA Giardia inh inactive, HCV inh 12.6µM, FMDV antiviral inconclusive and HCMV antiviral inconclusive.
For CCCC1CCC(C(=O)n2nc(N)c3cc4ccc(OC)cc4nc32)CC1 (stereo not given) the results were FBPA Giardia inh inactive, HCV inh inactive[8.37 µM], Vaccinia Venus inactive, VACV mCherry inh inactive, FMDV antiviral inactive and HCMV antiviral inactive.
For O=C(Nc1ccc(Cl)cc1)c1csc(N2CCN(Cc3ccccc3)C2=O)n1 the results were HCMV antiviral inactive.
COc1cccc([C@H]2Oc3ccc(OC)cc3/C(=N\O[C@@H]3O[C@H](COC(C)=O)[C@H](OC(C)=O)[C@H](OC(C)=O)[C@H]3OC(C)=O)[C@@H]2O)c1 was read as FBPA Giardia inh inactive[12.9 µM].
Screening COc1ccc(NC(=O)c2nc[nH]c2C(=O)N[C@@H](CC(C)C)C(=O)OC(C)(C)C)cc1 returned FBPA Giardia inh inconclusive, HCV inh inactive, Vaccinia Venus inactive, VACV mCherry inh inconclusive, FMDV antiviral inactive and HCMV antiviral -78.
Screening Nc1cc(S(=O)(=O)N2CCOCC2)ccc1Oc1cccc(Br)c1 returned HCV inh 5µM, Vaccinia Venus inactive, VACV mCherry inh inactive, FMDV antiviral inconclusive and HCMV antiviral -77.
For CCOC(=O)c1sc(NC(=O)Nc2ccccc2)cc1C the results were FBPA Giardia inh inactive, HCV inh inconclusive, Vaccinia Venus 12.6µM, VACV mCherry inh 15.8µM, FMDV antiviral inactive and HCMV antiviral inactive.
CC(C)C[C@H](NC(=O)c1[nH]cnc1C(=O)N[C@@H](Cc1ccccc1)C(=O)OC(C)(C)C)C(=O)OCc1ccccc1 was read as FBPA Giardia inh inactive, HCV inh inactive, Vaccinia Venus inactive, VACV mCherry inh inactive, FMDV antiviral inactive and HCMV antiviral inactive.
For O=C(C[n+]1cccc(Br)c1)c1ccc2c(c1)CCCC2 the results were Vaccinia Venus inactive and VACV mCherry inh inactive.
Screening Cc1ccc(C(NC(=O)N2CCOCC2)=C(Cl)Cl)cc1F returned FBPA Giardia inh inactive, HCV inh 10µM, Vaccinia Venus inconclusive, VACV mCherry inh inconclusive and HCMV antiviral -69.4.

Screens (PubChem BioAssay)
